Test results as given in paper PMC7862700, “An all-to-all approach to the identification of sequence-specific readers for epigenetic DNA modifications on cytosine”.

Legend:
Test in all cases: DAPPL (digital affinity profiling via proximity ligation, sequencing); 10 mM Tris-HCl pH 7.5, 50 mM NaCl, 1 mM DTT, 4% glycerol, room temperature, 30 min; GST-TFs on glutathione beads, 16-mer random dsDNA library, 0.1% formaldehyde crosslink after washing; high values mean tight binding
Details in all cases: protein: recombinant; tags: N-terminal GST; dsDNA, one strand shown
[1] = target: T1, FLI1 (Homo sapiens, UniProt Q01543 1-452)
T1 sequence: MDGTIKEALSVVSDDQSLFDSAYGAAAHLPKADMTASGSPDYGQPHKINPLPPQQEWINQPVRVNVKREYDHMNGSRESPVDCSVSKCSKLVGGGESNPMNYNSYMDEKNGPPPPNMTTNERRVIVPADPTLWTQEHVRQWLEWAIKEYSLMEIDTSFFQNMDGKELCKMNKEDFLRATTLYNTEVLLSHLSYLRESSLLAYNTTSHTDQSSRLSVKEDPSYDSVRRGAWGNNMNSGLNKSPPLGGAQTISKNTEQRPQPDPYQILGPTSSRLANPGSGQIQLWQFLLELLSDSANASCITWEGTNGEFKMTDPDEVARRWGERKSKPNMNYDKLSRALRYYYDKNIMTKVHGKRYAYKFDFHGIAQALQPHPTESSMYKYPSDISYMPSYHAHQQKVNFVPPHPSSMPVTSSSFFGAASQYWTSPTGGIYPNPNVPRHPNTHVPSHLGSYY
Summary of the method: (§1)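 Each value of binding signal is a hexamer's read frequency for a factor divided by the same hexamer's frequency in the tag-only sample. Barcoded, bead-captured GST fusions of human transcription factors made in yeast were pooled with that sample and incubated with 200 nmole of a random double-stranded 16-mer DNA library in Tris/NaCl/DTT/glycerol buffer at room temperature for 30 min. Washing, 0.1% formaldehyde crosslinking, proximity ligation, PCR and Illumina NextSeq500 sequencing followed.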

[2] = target: T2, ELK1 (Homo sapiens, UniProt P19419 1-428)
T2 sequence: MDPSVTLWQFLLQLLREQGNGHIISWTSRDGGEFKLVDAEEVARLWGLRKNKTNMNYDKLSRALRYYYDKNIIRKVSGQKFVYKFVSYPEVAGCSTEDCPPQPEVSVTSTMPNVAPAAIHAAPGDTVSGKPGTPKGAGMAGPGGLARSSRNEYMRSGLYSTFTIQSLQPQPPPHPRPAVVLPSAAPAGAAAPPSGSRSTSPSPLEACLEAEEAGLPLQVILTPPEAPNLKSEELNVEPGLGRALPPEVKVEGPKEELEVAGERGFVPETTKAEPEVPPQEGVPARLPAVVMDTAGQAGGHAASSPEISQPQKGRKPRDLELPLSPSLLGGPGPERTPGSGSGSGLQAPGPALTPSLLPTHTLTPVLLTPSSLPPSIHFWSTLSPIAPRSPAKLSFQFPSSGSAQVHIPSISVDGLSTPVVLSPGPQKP
Summary of the method: as §1

[3] = target: T3, GABPA (Homo sapiens, UniProt Q06546 1-454)
T3 sequence: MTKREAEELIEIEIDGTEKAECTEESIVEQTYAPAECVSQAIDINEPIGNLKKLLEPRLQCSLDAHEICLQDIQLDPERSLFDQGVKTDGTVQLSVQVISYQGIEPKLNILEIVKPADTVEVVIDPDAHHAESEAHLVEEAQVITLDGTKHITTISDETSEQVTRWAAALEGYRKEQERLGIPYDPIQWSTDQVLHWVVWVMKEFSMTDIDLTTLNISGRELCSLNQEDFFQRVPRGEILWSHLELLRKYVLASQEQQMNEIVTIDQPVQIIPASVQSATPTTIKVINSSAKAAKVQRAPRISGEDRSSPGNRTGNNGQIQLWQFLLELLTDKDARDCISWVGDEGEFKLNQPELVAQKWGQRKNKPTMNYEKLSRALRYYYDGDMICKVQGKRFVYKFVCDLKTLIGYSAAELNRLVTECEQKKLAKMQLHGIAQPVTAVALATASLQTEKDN
Summary of the method: as §1

[4] = target: T4, ERG (Homo sapiens, UniProt P11308 1-479)
T4 sequence: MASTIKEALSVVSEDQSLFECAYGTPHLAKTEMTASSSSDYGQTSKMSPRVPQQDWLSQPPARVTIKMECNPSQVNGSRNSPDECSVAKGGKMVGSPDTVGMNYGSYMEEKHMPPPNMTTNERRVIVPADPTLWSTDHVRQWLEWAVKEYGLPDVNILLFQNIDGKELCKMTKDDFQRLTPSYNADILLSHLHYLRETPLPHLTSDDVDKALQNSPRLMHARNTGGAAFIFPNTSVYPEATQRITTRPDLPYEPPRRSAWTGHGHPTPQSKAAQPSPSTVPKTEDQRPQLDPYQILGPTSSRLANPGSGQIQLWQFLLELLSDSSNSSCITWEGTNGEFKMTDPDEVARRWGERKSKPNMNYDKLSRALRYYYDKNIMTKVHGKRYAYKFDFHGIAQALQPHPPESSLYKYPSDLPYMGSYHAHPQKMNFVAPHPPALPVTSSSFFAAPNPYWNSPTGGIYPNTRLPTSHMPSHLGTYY
Summary of the method: as §1

[5] = target: ELF1 (Homo sapiens, UniProt P32519 1-619)
Summary of the method: as §1

[6] = target: T5, EHF (Homo sapiens, UniProt Q9NZC4 1-300)
T5 sequence: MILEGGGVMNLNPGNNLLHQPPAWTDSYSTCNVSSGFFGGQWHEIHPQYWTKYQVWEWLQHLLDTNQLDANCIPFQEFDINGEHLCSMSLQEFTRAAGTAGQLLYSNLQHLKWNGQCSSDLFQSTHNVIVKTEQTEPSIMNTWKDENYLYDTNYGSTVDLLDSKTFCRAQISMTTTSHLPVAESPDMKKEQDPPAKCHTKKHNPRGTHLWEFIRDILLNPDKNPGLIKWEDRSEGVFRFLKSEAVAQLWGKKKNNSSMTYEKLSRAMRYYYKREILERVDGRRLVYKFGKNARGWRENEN
Summary of the method: as §1

[7] = target: SPI1 (Homo sapiens, UniProt P17947 1-270)
Summary of the method: as §1

[8] = target: SPIB (Homo sapiens, UniProt Q01892 1-262)
Summary of the method: as §1

[9] = target: T6, ELK3 (Homo sapiens, UniProt P41970 1-407)
T6 sequence: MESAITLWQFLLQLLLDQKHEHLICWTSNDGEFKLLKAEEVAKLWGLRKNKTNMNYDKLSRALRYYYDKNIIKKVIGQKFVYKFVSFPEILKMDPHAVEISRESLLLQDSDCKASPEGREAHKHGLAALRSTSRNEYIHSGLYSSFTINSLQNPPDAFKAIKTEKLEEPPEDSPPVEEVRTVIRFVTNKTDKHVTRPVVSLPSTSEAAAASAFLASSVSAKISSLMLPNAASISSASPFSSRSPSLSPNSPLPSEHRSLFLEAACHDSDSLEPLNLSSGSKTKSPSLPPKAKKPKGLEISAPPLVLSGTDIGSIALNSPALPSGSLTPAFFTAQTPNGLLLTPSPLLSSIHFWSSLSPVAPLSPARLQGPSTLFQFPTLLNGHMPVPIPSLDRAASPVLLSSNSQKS
Summary of the method: as §1

[10] = target: T7, FEV (Homo sapiens, UniProt Q99581 1-238)
T7 sequence: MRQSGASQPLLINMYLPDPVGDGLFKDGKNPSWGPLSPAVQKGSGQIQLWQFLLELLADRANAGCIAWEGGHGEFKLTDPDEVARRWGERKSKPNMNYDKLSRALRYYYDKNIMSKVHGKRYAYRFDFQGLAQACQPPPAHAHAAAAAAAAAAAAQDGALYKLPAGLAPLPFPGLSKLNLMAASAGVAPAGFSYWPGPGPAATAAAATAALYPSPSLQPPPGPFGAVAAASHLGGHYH
Summary of the method: as §1

[11] = target: ETV5 (Homo sapiens, UniProt P41161 1-510)
Summary of the method: as §1

[12] = target: T8, SPIC (Homo sapiens, UniProt Q8N5J4 1-248)
T8 sequence: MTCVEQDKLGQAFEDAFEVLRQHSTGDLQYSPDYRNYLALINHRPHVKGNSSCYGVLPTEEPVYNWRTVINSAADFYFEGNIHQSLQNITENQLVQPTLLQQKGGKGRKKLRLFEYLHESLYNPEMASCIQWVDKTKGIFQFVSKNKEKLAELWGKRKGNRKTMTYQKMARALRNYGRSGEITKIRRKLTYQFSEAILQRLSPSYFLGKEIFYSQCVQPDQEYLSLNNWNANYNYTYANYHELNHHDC
Summary of the method: as §1

[13] = target: ELF4 (Homo sapiens, UniProt Q99607 1-663)
Summary of the method: as §1

[14] = target: T9, ELK4 (Homo sapiens, UniProt P28324-2 1-405)
T9 sequence: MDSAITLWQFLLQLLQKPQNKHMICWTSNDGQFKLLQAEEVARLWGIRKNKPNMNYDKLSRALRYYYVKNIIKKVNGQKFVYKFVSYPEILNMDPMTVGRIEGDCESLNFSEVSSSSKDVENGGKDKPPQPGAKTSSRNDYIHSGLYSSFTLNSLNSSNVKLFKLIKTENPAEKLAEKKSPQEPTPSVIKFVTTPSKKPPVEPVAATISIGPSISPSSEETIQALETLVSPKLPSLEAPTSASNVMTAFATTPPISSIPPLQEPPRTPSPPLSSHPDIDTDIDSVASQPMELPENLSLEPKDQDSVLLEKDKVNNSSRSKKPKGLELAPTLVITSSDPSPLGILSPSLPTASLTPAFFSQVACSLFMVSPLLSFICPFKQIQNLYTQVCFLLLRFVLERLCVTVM
Summary of the method: as §1

[15] = target: T10, ETV2 (Homo sapiens, UniProt O00321 1-342)
T10 sequence: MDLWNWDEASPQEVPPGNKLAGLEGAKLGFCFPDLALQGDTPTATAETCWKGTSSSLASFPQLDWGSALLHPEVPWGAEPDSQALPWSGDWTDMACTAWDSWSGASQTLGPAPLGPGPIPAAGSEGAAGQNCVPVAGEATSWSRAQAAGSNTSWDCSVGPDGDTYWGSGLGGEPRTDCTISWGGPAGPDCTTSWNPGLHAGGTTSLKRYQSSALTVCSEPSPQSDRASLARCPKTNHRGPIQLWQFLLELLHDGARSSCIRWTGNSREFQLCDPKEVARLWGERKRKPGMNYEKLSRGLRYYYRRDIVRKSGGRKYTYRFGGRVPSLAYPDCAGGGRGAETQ
Summary of the method: as §1

[16] = target: T11, ELF3 (Homo sapiens, UniProt P78545 1-371)
T11 sequence: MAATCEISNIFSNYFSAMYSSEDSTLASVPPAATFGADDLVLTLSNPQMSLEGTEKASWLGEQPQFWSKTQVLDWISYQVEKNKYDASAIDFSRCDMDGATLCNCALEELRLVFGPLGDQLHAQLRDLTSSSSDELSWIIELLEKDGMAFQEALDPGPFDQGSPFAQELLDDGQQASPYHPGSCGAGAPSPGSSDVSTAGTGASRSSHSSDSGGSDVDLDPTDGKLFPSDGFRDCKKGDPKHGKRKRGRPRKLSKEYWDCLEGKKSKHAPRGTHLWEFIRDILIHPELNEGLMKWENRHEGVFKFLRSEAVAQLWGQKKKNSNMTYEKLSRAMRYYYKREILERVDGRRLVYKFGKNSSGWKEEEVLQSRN
Summary of the method: as §1

[17] = target: ETV1 (Homo sapiens, UniProt P50549 1-477)
Summary of the method: as §1

[18] = target: CRX (Homo sapiens, UniProt O43186 1-299)
Summary of the method: as §1

ETV5, sequence (P41161 whole entry): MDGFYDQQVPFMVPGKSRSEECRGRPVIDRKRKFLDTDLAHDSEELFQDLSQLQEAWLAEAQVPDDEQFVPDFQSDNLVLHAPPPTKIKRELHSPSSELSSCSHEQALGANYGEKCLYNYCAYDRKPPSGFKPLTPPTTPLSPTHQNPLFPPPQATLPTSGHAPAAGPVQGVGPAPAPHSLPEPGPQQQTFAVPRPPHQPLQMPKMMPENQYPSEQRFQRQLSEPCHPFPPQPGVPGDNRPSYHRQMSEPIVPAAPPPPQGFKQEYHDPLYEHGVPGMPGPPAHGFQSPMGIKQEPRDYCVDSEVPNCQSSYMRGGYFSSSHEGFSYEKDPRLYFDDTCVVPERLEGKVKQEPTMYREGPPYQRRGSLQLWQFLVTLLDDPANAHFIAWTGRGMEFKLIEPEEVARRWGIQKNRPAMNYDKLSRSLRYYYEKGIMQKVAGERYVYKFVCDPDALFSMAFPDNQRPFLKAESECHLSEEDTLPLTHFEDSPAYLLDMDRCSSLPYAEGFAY
ETV1, sequence (P50549 whole entry): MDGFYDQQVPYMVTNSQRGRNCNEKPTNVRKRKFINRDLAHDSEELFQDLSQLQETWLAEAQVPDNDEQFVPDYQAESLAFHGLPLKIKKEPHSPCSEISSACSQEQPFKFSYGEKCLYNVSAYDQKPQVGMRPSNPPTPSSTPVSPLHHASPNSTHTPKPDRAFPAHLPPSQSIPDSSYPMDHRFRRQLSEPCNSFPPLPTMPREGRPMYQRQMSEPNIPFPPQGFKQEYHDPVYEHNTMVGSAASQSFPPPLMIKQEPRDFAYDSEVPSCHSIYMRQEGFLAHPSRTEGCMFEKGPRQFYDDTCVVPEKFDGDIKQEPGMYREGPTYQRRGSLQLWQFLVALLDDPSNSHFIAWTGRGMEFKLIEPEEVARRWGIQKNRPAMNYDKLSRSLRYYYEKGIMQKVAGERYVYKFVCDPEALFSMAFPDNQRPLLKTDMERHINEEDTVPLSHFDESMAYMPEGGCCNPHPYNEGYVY
SPIB, sequence (Q01892 whole entry): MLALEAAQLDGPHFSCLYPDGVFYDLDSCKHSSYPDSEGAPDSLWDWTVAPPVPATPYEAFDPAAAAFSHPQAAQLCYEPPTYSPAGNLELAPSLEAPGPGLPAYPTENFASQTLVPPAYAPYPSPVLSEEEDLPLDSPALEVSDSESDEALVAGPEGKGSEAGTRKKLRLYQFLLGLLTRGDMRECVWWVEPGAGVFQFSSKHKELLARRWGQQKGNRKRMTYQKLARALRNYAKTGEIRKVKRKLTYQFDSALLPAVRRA
ELF4, sequence (Q99607 whole entry): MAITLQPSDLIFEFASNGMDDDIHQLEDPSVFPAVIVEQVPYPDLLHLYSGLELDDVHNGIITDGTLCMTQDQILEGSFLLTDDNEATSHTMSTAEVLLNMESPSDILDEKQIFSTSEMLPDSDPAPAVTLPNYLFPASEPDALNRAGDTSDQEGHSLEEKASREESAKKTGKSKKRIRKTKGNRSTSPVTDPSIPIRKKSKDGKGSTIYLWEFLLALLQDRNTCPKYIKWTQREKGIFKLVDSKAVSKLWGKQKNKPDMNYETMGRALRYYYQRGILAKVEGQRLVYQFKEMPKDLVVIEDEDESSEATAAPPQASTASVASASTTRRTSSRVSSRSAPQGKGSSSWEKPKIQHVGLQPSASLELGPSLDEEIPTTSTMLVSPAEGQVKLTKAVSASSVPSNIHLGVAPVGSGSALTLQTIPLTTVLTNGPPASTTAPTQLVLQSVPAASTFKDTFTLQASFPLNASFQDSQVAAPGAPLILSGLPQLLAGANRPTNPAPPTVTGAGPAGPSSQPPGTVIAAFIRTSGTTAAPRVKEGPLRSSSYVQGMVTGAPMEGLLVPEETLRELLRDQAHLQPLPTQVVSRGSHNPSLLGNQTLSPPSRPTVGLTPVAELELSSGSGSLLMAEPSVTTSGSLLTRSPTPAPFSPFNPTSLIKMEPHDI
ELF1, sequence (P32519 whole entry): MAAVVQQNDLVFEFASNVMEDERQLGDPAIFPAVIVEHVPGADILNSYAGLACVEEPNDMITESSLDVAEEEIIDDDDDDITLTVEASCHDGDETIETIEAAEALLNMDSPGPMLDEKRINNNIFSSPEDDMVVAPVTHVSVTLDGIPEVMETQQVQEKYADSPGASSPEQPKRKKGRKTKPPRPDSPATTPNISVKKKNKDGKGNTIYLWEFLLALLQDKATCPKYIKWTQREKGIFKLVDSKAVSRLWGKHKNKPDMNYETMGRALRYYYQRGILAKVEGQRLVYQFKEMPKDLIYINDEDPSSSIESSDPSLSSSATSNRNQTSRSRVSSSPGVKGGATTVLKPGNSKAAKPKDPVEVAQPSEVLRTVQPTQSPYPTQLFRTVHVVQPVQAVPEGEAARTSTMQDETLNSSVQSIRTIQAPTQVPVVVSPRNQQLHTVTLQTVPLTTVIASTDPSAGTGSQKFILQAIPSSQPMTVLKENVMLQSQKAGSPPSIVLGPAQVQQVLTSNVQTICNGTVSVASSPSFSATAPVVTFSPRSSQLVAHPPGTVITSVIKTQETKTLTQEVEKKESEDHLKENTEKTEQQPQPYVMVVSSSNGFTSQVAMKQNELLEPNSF
CRX, sequence (O43186 whole entry): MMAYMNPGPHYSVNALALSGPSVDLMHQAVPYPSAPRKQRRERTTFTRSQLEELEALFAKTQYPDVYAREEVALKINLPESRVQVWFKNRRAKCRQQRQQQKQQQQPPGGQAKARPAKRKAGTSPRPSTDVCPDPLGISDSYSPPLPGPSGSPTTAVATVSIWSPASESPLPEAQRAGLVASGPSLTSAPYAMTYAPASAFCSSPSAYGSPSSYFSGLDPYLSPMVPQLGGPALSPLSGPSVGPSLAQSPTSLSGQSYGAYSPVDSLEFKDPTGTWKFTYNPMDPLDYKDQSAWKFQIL

Sequence | binding signal [1] | binding signal [2] | binding signal [3] | binding signal [4] | binding signal [5] | binding signal [6] | binding signal [7] | binding signal [8] | binding signal [9] | binding signal [10] | binding signal [11] | binding signal [12] | binding signal [13] | binding signal [14] | binding signal [15] | binding signal [16] | binding signal [17] | binding signal [18]
GTGACC | 1.29 fold enrichment (6-mer frequency, TF over GST control) | 1.27 fold enrichment (6-mer frequency, TF over GST control) | 1.18 fold enrichment (6-mer frequency, TF over GST control) | 1.24 fold enrichment (6-mer frequency, TF over GST control) | 1.25 fold enrichment (6-mer frequency, TF over GST control) | 1.36 fold enrichment (6-mer frequency, TF over GST control) | 1.32 fold enrichment (6-mer frequency, TF over GST control) | 1.24 fold enrichment (6-mer frequency, TF over GST control) | 1.03 fold enrichment (6-mer frequency, TF over GST control) | 1.36 fold enrichment (6-mer frequency, TF over GST control) | 1.22 fold enrichment (6-mer frequency, TF over GST control) | 1.34 fold enrichment (6-mer frequency, TF over GST control) | 1.27 fold enrichment (6-mer frequency, TF over GST control) | 1.36 fold enrichment (6-mer frequency, TF over GST control) | 1.12 fold enrichment (6-mer frequency, TF over GST control) | 1.3 fold enrichment (6-mer frequency, TF over GST control) | 1.24 fold enrichment (6-mer frequency, TF over GST control) | 
GGCTTG | 1.12 fold enrichment (6-mer frequency, TF over GST control) | 1.04 fold enrichment (6-mer frequency, TF over GST control) | 1.04 fold enrichment (6-mer frequency, TF over GST control) | 1.09 fold enrichment (6-mer frequency, TF over GST control) |  |  | 1.02 fold enrichment (6-mer frequency, TF over GST control) | 1.06 fold enrichment (6-mer frequency, TF over GST control) |  | 1.01 fold enrichment (6-mer frequency, TF over GST control) | 1.01 fold enrichment (6-mer frequency, TF over GST control) | 1.12 fold enrichment (6-mer frequency, TF over GST control) | 1.07 fold enrichment (6-mer frequency, TF over GST control) | 1.12 fold enrichment (6-mer frequency, TF over GST control) | 1.01 fold enrichment (6-mer frequency, TF over GST control) | 1.11 fold enrichment (6-mer frequency, TF over GST control) | 1.08 fold enrichment (6-mer frequency, TF over GST control) | 1.06 fold enrichment (6-mer frequency, TF over GST control)
AAGTGG | 1.09 fold enrichment (6-mer frequency, TF over GST control) | 1.19 fold enrichment (6-mer frequency, TF over GST control) | 1.22 fold enrichment (6-mer frequency, TF over GST control) | 1.16 fold enrichment (6-mer frequency, TF over GST control) | 1.17 fold enrichment (6-mer frequency, TF over GST control) | 1.24 fold enrichment (6-mer frequency, TF over GST control) | 1.5 fold enrichment (6-mer frequency, TF over GST control) | 1.26 fold enrichment (6-mer frequency, TF over GST control) | 1.33 fold enrichment (6-mer frequency, TF over GST control) | 1.23 fold enrichment (6-mer frequency, TF over GST control) | 1.17 fold enrichment (6-mer frequency, TF over GST control) | 1.43 fold enrichment (6-mer frequency, TF over GST control) | 1.12 fold enrichment (6-mer frequency, TF over GST control) | 1.13 fold enrichment (6-mer frequency, TF over GST control) | 1.02 fold enrichment (6-mer frequency, TF over GST control) | 1.19 fold enrichment (6-mer frequency, TF over GST control) | 1.2 fold enrichment (6-mer frequency, TF over GST control) | 
